Among the data in paper PMC7862700, “An all-to-all approach to the identification of sequence-specific readers for epigenetic DNA modifications on cytosine” are binding signal values, retold here.

What all share (test): DAPPL (digital affinity profiling via proximity ligation, sequencing); 10 mM Tris-HCl pH 7.5, 50 mM NaCl, 1 mM DTT, 4% glycerol, room temperature, 30 min; GST-TFs on glutathione beads, 16-mer random dsDNA library, 0.1% formaldehyde crosslink after washing; high values mean tight binding
Common to all, as to conditions: protein: recombinant; tags: N-terminal GST; dsDNA, one strand shown

One assay concerns the target T1, FLI1 (Homo sapiens, UniProt Q01543 1-452).
T1 sequence: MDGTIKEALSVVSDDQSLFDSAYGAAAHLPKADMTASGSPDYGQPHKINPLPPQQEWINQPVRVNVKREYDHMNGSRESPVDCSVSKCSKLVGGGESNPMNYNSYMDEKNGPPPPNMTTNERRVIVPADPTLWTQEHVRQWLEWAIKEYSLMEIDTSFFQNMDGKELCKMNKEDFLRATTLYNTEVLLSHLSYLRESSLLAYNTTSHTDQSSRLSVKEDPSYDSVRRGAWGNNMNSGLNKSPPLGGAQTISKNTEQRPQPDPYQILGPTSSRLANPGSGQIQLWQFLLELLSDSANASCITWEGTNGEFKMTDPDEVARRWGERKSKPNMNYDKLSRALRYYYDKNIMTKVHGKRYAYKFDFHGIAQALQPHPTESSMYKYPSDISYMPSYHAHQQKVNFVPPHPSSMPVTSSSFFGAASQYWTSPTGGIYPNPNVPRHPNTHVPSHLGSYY
In a few lines:
(§1)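 Human transcription factors were made in yeast as GST fusions, captured on glutathione beads and barcoded with DNA. With a tag-only sample included, the pool was incubated with 200 nmole of a random double-stranded 16-mer DNA library in Tris/NaCl/DTT/glycerol buffer at room temperature for 30 min, then crosslinked with 0.1% formaldehyde after washing, ligated by proximity, amplified and sequenced. For binding signal, each hexamer's read frequency for a factor is divided by its frequency for the tag-only sample.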

The next assay deals with T2, ELK1 (Homo sapiens, UniProt P19419 1-428).
T2 sequence: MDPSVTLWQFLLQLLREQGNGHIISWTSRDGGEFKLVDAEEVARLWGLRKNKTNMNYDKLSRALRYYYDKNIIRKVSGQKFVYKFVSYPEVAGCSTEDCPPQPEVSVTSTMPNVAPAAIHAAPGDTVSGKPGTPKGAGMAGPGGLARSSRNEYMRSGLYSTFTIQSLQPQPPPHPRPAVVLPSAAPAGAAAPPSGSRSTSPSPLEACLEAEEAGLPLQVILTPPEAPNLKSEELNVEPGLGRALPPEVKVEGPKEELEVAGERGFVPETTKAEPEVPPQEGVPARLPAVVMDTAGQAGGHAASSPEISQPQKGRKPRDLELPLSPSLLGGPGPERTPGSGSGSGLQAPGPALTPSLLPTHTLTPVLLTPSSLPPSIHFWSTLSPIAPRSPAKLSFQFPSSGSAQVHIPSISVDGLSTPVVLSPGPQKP
In a few lines: as §1

The next assay concerns the target T3, GABPA (Homo sapiens, UniProt Q06546 1-454).
T3 sequence: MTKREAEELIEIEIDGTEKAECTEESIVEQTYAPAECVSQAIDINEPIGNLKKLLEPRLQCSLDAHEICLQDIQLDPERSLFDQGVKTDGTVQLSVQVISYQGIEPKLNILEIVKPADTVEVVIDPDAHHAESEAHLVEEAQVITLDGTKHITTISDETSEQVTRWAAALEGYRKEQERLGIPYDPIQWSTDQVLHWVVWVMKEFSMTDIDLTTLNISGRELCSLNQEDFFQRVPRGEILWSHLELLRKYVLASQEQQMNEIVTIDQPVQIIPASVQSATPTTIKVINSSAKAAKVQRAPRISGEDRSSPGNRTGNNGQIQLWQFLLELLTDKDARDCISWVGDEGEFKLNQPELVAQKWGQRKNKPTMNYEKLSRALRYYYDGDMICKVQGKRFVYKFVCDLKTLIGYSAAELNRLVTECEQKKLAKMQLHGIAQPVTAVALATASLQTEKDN
In a few lines: as §1

The target in another assay is T4, ERG (Homo sapiens, UniProt P11308 1-479).
T4 sequence: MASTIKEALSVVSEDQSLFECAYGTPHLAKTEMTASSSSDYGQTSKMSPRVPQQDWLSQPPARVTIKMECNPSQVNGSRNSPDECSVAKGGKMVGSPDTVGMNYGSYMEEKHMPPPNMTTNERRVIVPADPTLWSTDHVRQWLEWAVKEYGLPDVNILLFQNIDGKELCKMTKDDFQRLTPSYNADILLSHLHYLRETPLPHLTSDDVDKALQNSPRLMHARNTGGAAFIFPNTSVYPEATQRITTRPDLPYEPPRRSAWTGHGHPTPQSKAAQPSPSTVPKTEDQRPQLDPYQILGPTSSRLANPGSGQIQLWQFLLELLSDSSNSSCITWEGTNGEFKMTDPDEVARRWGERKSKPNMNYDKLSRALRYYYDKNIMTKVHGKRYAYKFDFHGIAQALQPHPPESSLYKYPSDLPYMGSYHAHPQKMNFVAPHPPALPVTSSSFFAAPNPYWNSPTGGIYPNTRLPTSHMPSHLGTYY
An outline of the steps:
as §1

Another assay addresses ELF1 (Homo sapiens, UniProt P32519 1-619). An outline of the steps: as §1
Another assay addresses T5, EHF (Homo sapiens, UniProt Q9NZC4 1-300).
T5 sequence: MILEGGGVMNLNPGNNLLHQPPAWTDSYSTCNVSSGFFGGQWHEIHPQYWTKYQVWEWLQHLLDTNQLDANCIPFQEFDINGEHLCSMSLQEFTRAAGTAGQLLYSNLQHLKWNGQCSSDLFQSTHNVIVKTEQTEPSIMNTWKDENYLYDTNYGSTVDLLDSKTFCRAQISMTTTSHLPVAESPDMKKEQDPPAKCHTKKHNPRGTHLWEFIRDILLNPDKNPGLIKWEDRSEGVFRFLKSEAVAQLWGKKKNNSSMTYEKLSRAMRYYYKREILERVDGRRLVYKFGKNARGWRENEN
In a few lines:
as §1

Another assay concerns the target SPIB (Homo sapiens, UniProt Q01892 1-262). In a few lines:
as §1

For another assay, the target named is T6, ELK3 (Homo sapiens, UniProt P41970 1-407).
T6 sequence: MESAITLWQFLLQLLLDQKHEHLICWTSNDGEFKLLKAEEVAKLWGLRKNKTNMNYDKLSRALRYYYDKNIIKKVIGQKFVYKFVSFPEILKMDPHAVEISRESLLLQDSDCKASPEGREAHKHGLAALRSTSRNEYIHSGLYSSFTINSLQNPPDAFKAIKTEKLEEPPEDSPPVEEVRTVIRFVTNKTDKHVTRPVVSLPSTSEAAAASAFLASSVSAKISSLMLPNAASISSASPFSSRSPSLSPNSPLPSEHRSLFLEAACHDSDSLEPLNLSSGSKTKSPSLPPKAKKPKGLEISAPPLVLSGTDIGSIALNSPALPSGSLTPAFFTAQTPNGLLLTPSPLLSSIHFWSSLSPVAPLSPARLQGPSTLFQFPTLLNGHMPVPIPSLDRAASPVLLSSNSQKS
An outline of the steps: as §1

A further assay has as its target ELF4 (Homo sapiens, UniProt Q99607 1-663). An outline of the steps: as §1

Chain of ELF1 (P32519 whole entry): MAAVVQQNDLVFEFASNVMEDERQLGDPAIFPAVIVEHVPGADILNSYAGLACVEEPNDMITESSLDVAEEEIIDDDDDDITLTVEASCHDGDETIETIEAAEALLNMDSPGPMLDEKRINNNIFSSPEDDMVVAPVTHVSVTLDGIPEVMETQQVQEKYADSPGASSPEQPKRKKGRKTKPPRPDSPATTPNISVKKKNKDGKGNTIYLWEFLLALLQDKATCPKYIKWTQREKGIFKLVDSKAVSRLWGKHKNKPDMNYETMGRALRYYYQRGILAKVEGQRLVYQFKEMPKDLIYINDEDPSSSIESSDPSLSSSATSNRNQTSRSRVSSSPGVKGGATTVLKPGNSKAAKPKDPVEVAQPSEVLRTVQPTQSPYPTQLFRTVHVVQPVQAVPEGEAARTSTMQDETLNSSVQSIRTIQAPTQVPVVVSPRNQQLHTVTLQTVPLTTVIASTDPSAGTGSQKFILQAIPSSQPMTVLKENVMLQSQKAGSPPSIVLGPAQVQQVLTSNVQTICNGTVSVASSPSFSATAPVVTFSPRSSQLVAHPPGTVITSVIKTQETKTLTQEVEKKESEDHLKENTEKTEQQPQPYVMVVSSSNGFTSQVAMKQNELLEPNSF
Chain of ELF4 (Q99607 whole entry): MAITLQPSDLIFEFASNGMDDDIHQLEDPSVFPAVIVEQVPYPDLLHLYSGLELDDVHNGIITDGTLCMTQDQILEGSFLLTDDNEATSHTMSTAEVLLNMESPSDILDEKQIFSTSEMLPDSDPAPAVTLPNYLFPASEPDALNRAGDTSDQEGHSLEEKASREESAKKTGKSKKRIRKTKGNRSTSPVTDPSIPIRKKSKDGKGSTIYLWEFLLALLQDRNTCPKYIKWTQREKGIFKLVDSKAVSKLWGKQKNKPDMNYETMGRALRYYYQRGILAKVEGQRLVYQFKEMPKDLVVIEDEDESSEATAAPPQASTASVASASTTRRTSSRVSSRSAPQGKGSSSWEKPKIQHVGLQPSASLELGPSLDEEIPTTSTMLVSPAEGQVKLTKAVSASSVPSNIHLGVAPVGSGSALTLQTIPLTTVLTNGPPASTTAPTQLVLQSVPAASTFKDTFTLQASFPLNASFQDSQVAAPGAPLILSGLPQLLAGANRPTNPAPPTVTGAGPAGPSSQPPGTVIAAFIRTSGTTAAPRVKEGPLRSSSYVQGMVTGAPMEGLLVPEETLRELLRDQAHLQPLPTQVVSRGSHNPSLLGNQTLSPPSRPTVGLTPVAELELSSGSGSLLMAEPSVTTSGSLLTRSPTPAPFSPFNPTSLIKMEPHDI
Chain of SPIB (Q01892 whole entry): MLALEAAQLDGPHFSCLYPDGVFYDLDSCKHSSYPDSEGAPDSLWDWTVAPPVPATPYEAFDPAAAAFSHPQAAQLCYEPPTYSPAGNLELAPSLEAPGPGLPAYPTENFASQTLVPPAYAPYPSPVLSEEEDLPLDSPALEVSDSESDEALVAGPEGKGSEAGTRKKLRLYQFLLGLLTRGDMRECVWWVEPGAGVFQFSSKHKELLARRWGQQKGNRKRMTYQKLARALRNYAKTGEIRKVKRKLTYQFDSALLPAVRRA

Turning to TGGCCA, the binding signal with FLI1 is 1.1 fold enrichment (6-mer frequency, TF over GST control); in the assay with ELK1, 1.09 fold enrichment (6-mer frequency, TF over GST control); with GABPA, 1.16 fold enrichment (6-mer frequency, TF over GST control); in the assay with ERG it was 1.05 fold enrichment (6-mer frequency, TF over GST control); with ELF1, 1.14 fold enrichment (6-mer frequency, TF over GST control); with EHF, 1.05 fold enrichment (6-mer frequency, TF over GST control). Moreover, the binding signal in the assay with SPIB is 1.13 fold enrichment (6-mer frequency, TF over GST control); with ELK3, 1.1 fold enrichment (6-mer frequency, TF over GST control); with ELF4, 1.13 fold enrichment (6-mer frequency, TF over GST control).
